Screening results from PubChem.
Shown are actives, neighbours in structure and some others; about 4.8% of the full set was active somewhere.
ssDAF-12 act: S. stercoralis DAF-12 nuclear receptor activators, primary screen, cell-based, luminescence, HEK293, GRIP1 co-expression, lit1-tk-luc. HEK293 ssDAF-12/GRIP1 lit1-tk-luc reporter; % of 3 µM dafachronic acid response. Nuclear hormone receptor DAF-12 (Strongyloides stercoralis). activation, % at 6.8 µM. hit rate 1% among 370,000;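 active = activation above the mean over all tested compounds plus 3 SD, cut at about 0.9% in these data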;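 note: 0% = DMSO-only wells and 100% = 3 µM delta7-dafachronic acid wells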
Rev-erbA mod: modulators of Rev-erb alpha DNA binding, primary screen, biochemical, FITC-DNA, fluorescence polarization, uHTS; Rev-erbα–FITC-DNA binding, 90 min; Nuclear receptor subfamily 1 group D member 1 (Homo sapiens), P20393; activity, % at 10 µM; hit rate 0.79% among 370,000;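 active = activity above about 14%, limit read from the data; passing the limit was not always enough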;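 note: 0% = DMSO wells with 35 nM protein and 100% = DMSO wells with 750 nM protein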
hgDAF-12 ag: H. glycines DAF-12 receptor agonists, primary screen, cell-based, luminescence, HEK293, GAL4 fusion, UAS-luciferase | hit rate 1.8% among 370,000 | HEK293 GAL4-hgDAF12 UAS-luciferase reporter, agonist luminescence; normalized to butyrate control | Nuclear hormone receptor DAF-12 (Heterodera glycines), GAL4 fusion | activation, % at 6.8 µM;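 active = activation above a cutoff set at the mean of all screened compounds plus 3 SD, cut at about 10% in these data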;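 note: 0% = DMSO wells and 100% = sodium butyrate wells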
hcDAF-12 act: H. contortus DAF-12 nuclear receptor activators, primary screen, cell-based, luminescence, HEK293, lit1-tk-luc reporter | HEK293 hcDAF-12 lit1-tk-luc reporter; 0% DMSO, 100% Δ7-dafachronic acid | activation, % at 6.8 µM | hit rate 1.4% among 370,000 | AID 652067, 2013;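 active = activation above the mean of all tested compounds plus 3 SD, cut at about 5.5% in these data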;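 note: 100% = response to 3 µM Δ7-dafachronic acid high control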
DAX1 inh-1: DAX1 (NR0B1) inhibitors, primary screen, cell-based, HEK293, Gal4-DAX1, luciferase luminescence. hit rate 0.99% among 340,000. Nuclear receptor subfamily 0 group B member 1 (Homo sapiens), P51843. inhibition, % at 6.75 µM. AID 504766, 2011. HEK293 Gal4-DAX1 luciferase reporter;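 active = inhibition above the mean over all tested compounds plus 3 SD, cut at about 4.2% in these data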;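 note: 0% = DAX1-transfected cells with DMSO and 100% = empty-vector control cells with DMSO; inhibition shows as a rise in luminescence from relieved DAX1 repression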
Target sequence (P51843 207-470 limits assumed): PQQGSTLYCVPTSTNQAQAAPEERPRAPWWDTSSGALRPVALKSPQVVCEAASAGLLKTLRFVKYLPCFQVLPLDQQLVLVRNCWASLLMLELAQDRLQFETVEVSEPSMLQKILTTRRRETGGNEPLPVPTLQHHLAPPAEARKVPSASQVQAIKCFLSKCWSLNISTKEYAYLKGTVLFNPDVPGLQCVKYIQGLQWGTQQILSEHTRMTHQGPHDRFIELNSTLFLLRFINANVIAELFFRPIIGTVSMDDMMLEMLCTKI
DAX1 inh-2: DAX1 (NR0B1) inhibitors on StAR promoter, primary screen, cell-based, luminescence, SF-1 (NR5A1), full-length DAX-1; AID 652010, 2013; hit rate 1.1% among 370,000; HEK293T StAR-luciferase reporter, SF-1/DAX-1 repression relief; inhibition, % at 6.8 µM;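 active = inhibition above the mean over all tested compounds plus 3 SD, cut at about 3.6% in these data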;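 note: 0% = DAX-1 cells with DMSO and 100% = cells lacking DAX-1 with DMSO; higher inhibition means more luminescence from relief of DAX-1 repression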
Rev-erbA confirm: modulators of Rev-erb alpha DNA binding, confirmation, biochemical, FITC-DNA, fluorescence polarization, single point | activation, % at 25 µM | AID 1259319, 2017 | 90 min | shares compounds with Rev-erbA mod | hit rate 61% among 3,000;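 active = activation at or above a set limit, or at least 3 SD above the negative control mean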;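 note: 0% = 35 nM protein with DMSO and 100% = 750 nM protein high control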
RORg counter: modulation of RORgamma DNA binding, dose response, counter-screen for Rev-erb alpha modulator project, biochemical, fluorescence polarization, FITC-DNA | shares compounds with Rev-erbA mod | purified RORgamma protein-FITC-DNA binding | IC50, µM | hit rate 8% among 910 | AID 1259320, 2017;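 active = Compounds whose fitted half-maximal concentration for disrupting protein-DNA binding is below 10 micromolar; the record names Rev-erb in its text, so the target is in doubt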
The depositor's hits bear a star.

How did CCOC(=O)c1ccc(-c2ccc3oc(-c4ccsc4)cc(=O)c3c2)cc1F do in these assays?
ssDAF-12 act: -0.5; Rev-erbA mod: 57.7*; hgDAF-12 ag: -0.1; hcDAF-12 act: -1.7; DAX1 inh-1: -0.2; DAX1 inh-2: 0.4; Rev-erbA confirm: 11.5

What do the screens show for `CCOc1ccc(NC(=O)CSc2nc(C3CC3)nc3ccccc23)cc1`?
ssDAF-12 act: -1.6; Rev-erbA mod: 129.3*; hgDAF-12 ag: 2.0; hcDAF-12 act: -0.5; DAX1 inh-1: -0.6; DAX1 inh-2: -0.7; Rev-erbA confirm: 59.3*; RORg counter: >40

How did Cc1cccc(C(=O)O/N=C(\N)c2ccccn2)c1 do in these assays?
ssDAF-12 act: -1.1; Rev-erbA mod: -1.9; hgDAF-12 ag: -4.2; hcDAF-12 act: -0.8; DAX1 inh-1: -3.0; DAX1 inh-2: -0.3

How did COC(=O)c1c(NC(=O)C2Cc3ccccc3C(=O)O2)sc2c1CCCC2 (stereo not drawn) do in these assays?
ssDAF-12 act: -1.1; Rev-erbA mod: 50.4*; hgDAF-12 ag: -0.6; hcDAF-12 act: 0.4; DAX1 inh-1: 0.2; DAX1 inh-2: -0.1; Rev-erbA confirm: 22.3*

What do the screens show for `COn1c(-c2ccccc2)nc2ncccc21`?
ssDAF-12 act: -1.1; Rev-erbA mod: -3.7; hgDAF-12 ag: 1.5; hcDAF-12 act: -0.8; DAX1 inh-1: 0.0; DAX1 inh-2: -0.2

What do the screens show for `Cc1cc2nc(-c3cccc(Br)c3)c(Cc3ccccc3)n2c(C)c1Br`?
ssDAF-12 act: 0.6; Rev-erbA mod: -4.2; hgDAF-12 ag: 7.6; hcDAF-12 act: 2.9; DAX1 inh-2: 0.6

How did CCOC(=O)c1c(NC(=O)C2CCCN(S(=O)(=O)c3ccccc3)C2)sc2c1CCCC2 (stereo not drawn) do in these assays?
ssDAF-12 act: -1.6; Rev-erbA mod: 23.6*; hgDAF-12 ag: -4.0; hcDAF-12 act: -2.1; DAX1 inh-1: -3.0; DAX1 inh-2: -0.4; Rev-erbA confirm: 102.9*; RORg counter: >40

What do the screens show for `COc1ccc(/C=N\NC(=O)c2ccccc2[N+](=O)[O-])cc1COc1c(F)c(F)c(F)c(F)c1F`?
ssDAF-12 act: -0.9; Rev-erbA mod: 19.8*; hgDAF-12 ag: 1.1; hcDAF-12 act: 1.0; DAX1 inh-1: -0.5; DAX1 inh-2: -1.5; Rev-erbA confirm: 13.7

What do the screens show for `CCC(=O)Nc1cccc(NC(=S)NC(=O)c2ccc(Cl)cc2Cl)c1`?
ssDAF-12 act: -0.5; Rev-erbA mod: 1.8; hgDAF-12 ag: 8.0; hcDAF-12 act: 0.0; DAX1 inh-1: -0.8; DAX1 inh-2: 1.1

What do the screens show for `O=C(Nc1nc2ccsc2c(=O)s1)c1ccc(Cl)cc1`?
ssDAF-12 act: 0.9*; Rev-erbA mod: 109.7*; hgDAF-12 ag: 8.9; hcDAF-12 act: 5.1; DAX1 inh-1: 5.8*; DAX1 inh-2: 1.6; Rev-erbA confirm: 44.0*; RORg counter: >40

How did O=C(Cc1ccccc1)NCCc1c[nH]c2ccccc12 do in these assays?
ssDAF-12 act: -0.9; Rev-erbA mod: -2.4; hgDAF-12 ag: -1.9; hcDAF-12 act: 0.9; DAX1 inh-1: 0.1; DAX1 inh-2: 0.2

How did COc1ccc(-c2ccc(=O)n(Cc3cc(=O)n4ccccc4n3)n2)cc1 do in these assays?
ssDAF-12 act: -1.4; Rev-erbA mod: -2.7; hgDAF-12 ag: -2.4; hcDAF-12 act: -0.7; DAX1 inh-1: 2.1; DAX1 inh-2: 0.1

What do the screens show for `O=C(Nc1nc2ccccc2n1Cc1ccc(Cl)cc1)c1ccco1`?
ssDAF-12 act: -1.1; Rev-erbA mod: 27.7*; hgDAF-12 ag: 0.1; hcDAF-12 act: -0.8; DAX1 inh-1: -0.6; DAX1 inh-2: -0.2; Rev-erbA confirm: 6.9

What do the screens show for `O=C(N=C1N(CC2CC2)CC2(C=C3CCCCC3n3c(=O)n(-c4ccccc4)c(=O)n32)N1C(=O)OCc1ccccc1)c1ccccc1` (stereo not drawn)?
ssDAF-12 act: -1.0; Rev-erbA mod: 6.0; hgDAF-12 ag: 1.1; hcDAF-12 act: -1.9; DAX1 inh-2: -0.4

What do the screens show for `COc1ccc2cc(/C=N/NC(=O)CN(c3ccccc3C)S(=O)(=O)c3ccccc3)c(Cl)nc2c1`?
ssDAF-12 act: -1.2; Rev-erbA mod: 29.3*; hgDAF-12 ag: -1.4; hcDAF-12 act: 2.9; DAX1 inh-1: -0.5; DAX1 inh-2: 0.6; Rev-erbA confirm: 7.7

What do the screens show for `COc1ccc(C(C)=O)cc1CSc1nc2ccccc2c(=O)n1-c1ccccc1`?
ssDAF-12 act: -0.9; Rev-erbA mod: 36.1*; hgDAF-12 ag: -0.5; hcDAF-12 act: -1.5; DAX1 inh-1: -0.5; DAX1 inh-2: -0.2; Rev-erbA confirm: 35.9*; RORg counter: >40

What do the screens show for `CC(=O)NCCC(=O)Nc1nc2c(ccc3ccccc32)s1`?
ssDAF-12 act: -0.8; Rev-erbA mod: 3.1; hgDAF-12 ag: 1.4; hcDAF-12 act: 0.7; DAX1 inh-1: 0.9; DAX1 inh-2: 0.0

Results for N#CC(C#N)=C1C=C2C=C(N3CCOCC3)CCC2CC1 (stereo not drawn) ?
ssDAF-12 act: -1.6; Rev-erbA mod: 304.8*; hgDAF-12 ag: -1.7; hcDAF-12 act: -0.1; DAX1 inh-1: 0.8; DAX1 inh-2: -0.1; Rev-erbA confirm: 111.1*; RORg counter: >40

How did O=C(CSc1ncccc1-c1nc2ccccc2[nH]1)N1CCc2ccccc21 do in these assays?
ssDAF-12 act: -1.8; Rev-erbA mod: 28.5*; hgDAF-12 ag: -2.6; hcDAF-12 act: -1.2; DAX1 inh-1: 2.3; DAX1 inh-2: -0.1; Rev-erbA confirm: 25.1*

Results for CCCC#C/C(CCC)=C1\c2ccccc2C(=O)N1c1ccccc1 ?
ssDAF-12 act: -0.6; Rev-erbA mod: 0.8; hgDAF-12 ag: 6.7; hcDAF-12 act: 1.0; DAX1 inh-2: 0.8
